Unmarked numbers belong to inactive results. Activity calls are given as the source filed them. The rule behind the calls is not given here.

Experiment [1] deals with Nuclear receptor subfamily 1 group I member 2 (Rattus norvegicus) (UniProt Q9R1A7). Description: qHTS assay for small molecule activators of the rat pregnane X receptor (rPXR) signaling pathway (AID 651751). Particulars: rPXR reporter cells, luciferase (One-Glo), 24 h. Background: In qHTS, concentration-response curves come from the screen itself.
Experiment [2] can be described thus: qHTS assay for small molecule activators of the human pregnane X receptor (PXR) signaling pathway (AID 720659). Conditions: DPX-2 HepG2 CYP3A4-luciferase, 24 h; series mostly up to 92.3 µM.
Note: 0% is about no effect.

Chain of Nuclear receptor subfamily 1 group I member 2 (Rattus norvegicus) (Q9R1A7 whole entry, looked up): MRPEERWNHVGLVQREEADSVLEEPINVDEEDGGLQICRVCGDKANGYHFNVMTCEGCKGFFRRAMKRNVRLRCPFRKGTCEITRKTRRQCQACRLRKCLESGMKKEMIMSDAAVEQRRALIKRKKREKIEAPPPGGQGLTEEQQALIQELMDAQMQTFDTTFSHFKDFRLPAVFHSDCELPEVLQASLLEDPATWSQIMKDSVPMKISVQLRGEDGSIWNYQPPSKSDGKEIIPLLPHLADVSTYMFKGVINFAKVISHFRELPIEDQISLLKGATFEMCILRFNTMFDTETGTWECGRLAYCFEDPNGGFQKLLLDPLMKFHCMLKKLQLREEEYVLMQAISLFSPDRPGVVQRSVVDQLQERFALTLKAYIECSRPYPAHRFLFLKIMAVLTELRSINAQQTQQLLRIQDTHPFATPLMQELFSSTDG

Consider `O=C(OCc1ccccc1)c1ccccc1`, for which the max response in experiment [1] was -3.55%. In experiment [2], the outcome was inactive.

Consider `CCCCCCCCCCCCCCCC(=O)OC(C)C`, for which, in experiment [1], the max response is -0.444%. The outcome in experiment [2] was inactive.

Turning to `O=C(O)[C@H](O)[C@@H](O)[C@H](O)[C@H](O)CO`, the result in experiment [2] was inactive.

Consider `CC(C)OC(=O)c1cc(C(=O)OC(C)C)cc([N+](=O)[O-])c1`, for which the max response in experiment [1] is 14.5%. In experiment [2], the call was inactive.

On to `O=C1CN(/N=C/c2ccc([N+](=O)[O-])o2)C(=O)N1`, for which the max response in experiment [1] is -1.4%. Further, the outcome in experiment [2] was inactive.

Values taken from PubChem BioAssay (NCATS).
